Results: PubChem BioAssay (NCI)
This is part of a sample that, as a whole, favours compounds with a hit. Of some 83,000 tested, about 20% had one in any assay.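 How to read the values: 0–100, growth inhibition (40 = 60% inhibited); 0, no net growth; -100 to 0, cell death (-40 = 40% of starting cells died; -100 = all dead).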 Active and inactive are the calls of the source.

test system: NCI-H322M lung; assay: NCI-60 one-dose screen, 48 h (100 = growth as untreated, 0 = no growth, -100 = all killed); conditions: 10 µM unless noted
Description: Growth inhibition of the NCI-H322M human Non-Small Cell Lung tumor cell line is measured as a screen for anti-cancer activity. Cells are grown in 96 well plates and exposed to the test compound for 48 hours. Compounds are tested at a single concentration, which is 10^-5 M for most compounds. The reported endpoint is percent growth (GI% or GIPRCNT), where numbers from 0 - 100% represent growth inhibition, and numbers from -100% - 0 represent cell death. For example, a value of 40 represents 60% growth inhibition. A value of 0 means no net growth occurred over the course of the experiment. A value of -40 indicates 40% of cells at the beginning of the experiment died by the end of the experiment. A value of -100 means all cells are dead at the end of the experiment.
NCI-60 Human Tumor Cell Lines Screen was performed using the standard one-dose NCI protocol, which is described in more detail at https://dtp.cancer.gov/discovery_development/nci-60/default.htm.
Compounds with GIPRCNT values below 10 were considered active. Activity score was based on GIPRCNT using the following formula: […]
Score is 0 for GIPRCNT values of 100 or above, 50 for GIPRCNT values of 0, and 100 for GIPRCNT values of -100.

| Structure (SMILES) | growth |
| --- | --- |
| N=C1c2nc3n(c2C(=O)c2nc4n(c21)CCCCC4)CCCCC3 | 110% (inactive) |
| CCN1CCN(c2nc(NNC(=O)Cc3ccccc3)nc(N3CCN(C(c4ccccc4)c4ccccc4)CC3)n2)CC1 | 105% (inactive) |
| Oc1ccc(/C=N/Nc2nc3ccccc3s2)c(O)c1 | 11.9% (inactive) |
| CCOc1cc(/C=C/C(=O)CC(=O)/C=C/c2ccc(OC(=O)CNCCN(CC)CC)c(OCC)c2)ccc1OC(=O)CNCCN(CC)CC | -0.873% (active) |
| O=c1sc2ncnc3ncn1c32 | 77.9% (inactive) |
| CC(=O)O[C@H]1CC[C@@]2(C)C(=CC[C@@H]3[C@@H]2CC[C@]2(C)C(c4cccnc4)=CC[C@@H]32)C1 | 95.6% (inactive) |
| COC(=O)C1CCN(S(=O)(=O)c2ccc(-c3ccccc3)cc2)CC1 | 116% (inactive) |
| O=C(NCCCl)NCCN1c2nc3ccccc3cc2Sc2cc3ccccc3nc21 | 107% (inactive) |
| CS(=O)(=O)N1CCN(Cc2cc3nc(-c4cccc5[nH]ncc45)nc(N4CCOCC4)c3s2)CC1 (tested in a mixture with another compound) | 3.39% (active) |
| Cc1cc(Br)c(C)cc1Br | 96.4% (inactive) |
| COc1ccc(CNC(=O)c2c(C)n([O-])c3cc(F)c(F)cc3[n+]2=O)cc1 | 97.1% (inactive) |
| Cc1ccccc1NC(=O)NC(CC(N)=O)c1ccc2c(c1)nc(-c1cccc(Oc3ccc(C(C)(C)C)cc3)c1)n2CCCN1CCCCC1C (stereo not given) | 65% (inactive) |
| N#Cc1c(-c2ccccc2)cc(-c2ccccc2)n(CCCCC(=O)O)c1=O | 98.6% (inactive) |
| O=C(Nc1cccc(Cl)c1)Nc1cccc(Cl)c1 | 79.1% (inactive) |
| N#Cc1c(-c2ccccc2)cc(-c2ccccc2)n(CCCC(=O)O)c1=O | 95.3% (inactive) |
| CC(=O)Nc1c(Cl)cc2c(c1Cl)Cc1ccccc1-2 | 106% (inactive) |
| CC(=O)N1N=C(c2ccc(Nc3ccnc4cc(Cl)ccc34)cc2)CC1c1ccc(Cl)cc1 (stereo not given) | 96.3% (inactive) |
| O=C(COc1cccc(/C=C2\Oc3ccc4ccccc4c3C2=O)c1)c1ccc(Cl)cc1 | 108% (inactive) |
| CCCCCc1c(C)[nH]c(/C=C2\N=C(c3ccc[nH]3)C=C2OCc2ccccc2)c1C | -94.6% [100 µM] (active) |
| Nc1ccc(Oc2c(F)c(F)c(Oc3ccc(N)cc3)c(F)c2F)cc1 | -4.94% (active) |

| Structure (SMILES) | growth |
| --- | --- |
| CCCn1c(N)c(C(=O)CNc2ccc(I)cc2)c(=O)[nH]c1=O | 62% (inactive) |
| CCSCC1CC(O)(c2ccccc2)C(c2ccccc2)C(c2ccc(Cl)cc2)O1 (stereo not given) | 18% (inactive) |
| COc1ccc(C(=O)COc2cccc(/C=C3\CSc4ccc(Cl)cc4C3=O)c2)cc1 | 93.5% (inactive) |
| COc1ccc(NC(=O)c2ccc(-c3ccccc3)cc2)c(C(N)=O)c1 | 91.6% (inactive) |
| Cc1cc(Cl)ccc1Nc1nc(C(F)(F)F)ccc1C(=O)N/N=C/c1ccc(Cl)cc1 | -1.86% (active) |
| CCN(Cc1cccc(S(=O)(=O)[O-])c1)c1ccc(C(=C2C=CC(=[N+](CC)Cc3cccc(S(=O)(=O)O)c3)C=C2)c2ccccc2S(=O)(=O)O)cc1 | 98.1% (inactive) |
| Nc1nc(Nc2ccccc2SSc2ccccc2Nc2nc(N)nc(-c3cccc(Cl)c3)n2)nc(-c2cccc(Cl)c2)n1 | 91.8% (inactive) |
| O=C1C=CC(=O)N1c1ccccn1 | 110% (inactive) |
| Cc1sc2nc(NCc3ccccc3)[nH]c(=O)c2c1C | 91.3% (inactive) |
| [N-]=[N+]=NCc1cccc(/C(O)=C/C(=O)C(=O)O)c1 | 93.8% (inactive) |
| CSc1nc(N)c2c(n1)N(C)C=NS2(=O)=O | 114% (inactive) |
| CN1C(=O)C(C2=NN(C=O)C(c3ccc(F)cc3)C2)C(=O)N(C)C1=O (stereo not given) | 106% (inactive) |
| COc1ccc(-c2cc(-c3nnc(SCC(=O)Nc4ccc(C(C)=O)cc4)n3-c3ccccc3)c3ccccc3n2)cc1OC | 102% (inactive) |
| Cc1ccc2nc(-c3ccc(N(C)C)c(Br)c3)cn2c1 | 120% (inactive) |
| CCCCCCCCCCNCCSS(=O)(=O)O | 76.7% (inactive) |
| Cc1ccc(N/N=C(/C(=O)c2ccc(Cl)cc2)c2nc(C)cc(=O)[nH]2)cc1 | 106% (inactive) |
| COc1cc(NC(=O)NCc2ccco2)ccc1-c1ccc(NC(=O)NCc2ccco2)cc1OC | 49.5% (inactive) |
| O=C(c1ccc(Cl)cc1)c1ccc(Cl)cc1 | 115% (inactive) |
| O=c1ccn(C2CC=C(CO)O2)c(=O)[nH]1 (stereo not given) | 95.9% (inactive) |
| Cc1sc2nc(NCCc3cccs3)[nH]c(=O)c2c1C | 104% (inactive) |
